Bioassay records (PubChem)
TDP1 cell CPT = DT40-hTDP1 cell growth loss with CPT; chicken DT40 Tdp1-/-;hTDP1 cells + 20 nM CPT, ATP luminescence, 48 h; Potency, µM (titrated, usually from 46.2 µM), hits mostly inhibitors; 12% of 420,000 active; note: nearly all actives have a fitted effect of over 55% in size
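Cell growth measured by CellTiter-Glo luminescence after a minimum 48 h, 37 C compound exposure with 20 nM CPT in Tdp1-knockout DT40 cells stably expressing hTDP1, seeded 400/well; qHTS titration format.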
RORg inh = ROR gamma (mouse) transcription inhibition | P51450 | Drosophila S2 Gal4-RORgamma UAS-luciferase reporter, 20 h | Potency, µM (top dose mostly 53.6 µM), most hits filed as inhibitors | 5.4% of 310,000 active | AID 2551; note: nearly all actives have a fitted effect of over 60% in size
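Luminescence from a UAS-regulated Photinus luciferase reporter in stably transfected Drosophila Schneider cells is measured; decreased signal marks ROR gamma inhibition. Fusion expression is induced by 700 uM copper sulfate for 20 hr.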
TDP1 cell noCPT = qHTS for Inhibitors of human tyrosyl-DNA phosphodiesterase 1 (TDP1): qHTS in cells in absence of CPT; DT40 Tdp1-/- hTDP1 cells, no CPT, ATP luminescence, 48 h; Potency, µM (doses to about 46.2 µM), actives largely listed as inhibitors; 15% of 420,000 active; note: nearly all actives have a fitted effect of over 55% in size
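Seeded 400 DT40-hTDP1 cells/well (vehicle DMSO, no 20 nM CPT); pinned compounds; ≥48 hr at 37 °C; CellTiter-Glo luminescence as viability measure.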
VP16 counter = Gal4-VP16 reporter inhibition counter-screen; Drosophila S2 Gal4-VP16 UAS-luciferase, luminescence, 20 h; AID 2546; Potency, µM (titrated, usually from 53.6 µM), usual class: inhibitors; 3.5% of 310,000 active;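 note: Gal4-VP16 expression switched on by copper sulfate through the metallothionein promoter; nearly all actives have a fitted effect of over 50% in size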
TDP1 inh = TDP1 (human) enzyme inhibition. Q9NUW8. recombinant TDP1, AlphaScreen DNA substrate cleavage. Potency, µM (highest dose often 130 µM), usual class: inhibitors. 0.28% of 350,000 active. AID 485290; note: nearly all actives have a fitted effect of over 40% in size
Target sequence (Q9NUW8 whole entry, looked up): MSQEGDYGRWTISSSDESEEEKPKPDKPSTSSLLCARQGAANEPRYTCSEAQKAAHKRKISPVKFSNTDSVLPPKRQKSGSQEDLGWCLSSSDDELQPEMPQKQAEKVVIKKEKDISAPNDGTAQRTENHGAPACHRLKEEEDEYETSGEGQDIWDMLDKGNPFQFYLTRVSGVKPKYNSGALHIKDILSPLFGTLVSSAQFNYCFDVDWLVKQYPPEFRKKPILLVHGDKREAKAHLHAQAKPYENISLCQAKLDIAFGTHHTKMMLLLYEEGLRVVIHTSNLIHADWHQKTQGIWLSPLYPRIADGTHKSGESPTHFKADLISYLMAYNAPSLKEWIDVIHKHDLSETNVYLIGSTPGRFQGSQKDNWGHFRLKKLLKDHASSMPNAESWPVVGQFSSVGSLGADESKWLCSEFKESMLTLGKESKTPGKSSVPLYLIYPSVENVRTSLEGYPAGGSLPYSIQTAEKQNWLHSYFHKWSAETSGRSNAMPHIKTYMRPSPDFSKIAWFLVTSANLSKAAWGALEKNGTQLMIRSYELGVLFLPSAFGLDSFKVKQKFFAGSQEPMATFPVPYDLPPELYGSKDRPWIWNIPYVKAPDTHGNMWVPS
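Recombinant human Tdp1 (E. coli-expressed, 1 nM final) preincubated with compounds 15 min at room temperature, then 5'-biotin/3'-phosphotyrosine-FITC DNA substrate (15 nM final) added for 5 min. AlphaScreen beads (10 ug/ml final) added 10 min; cleavage lowers signal.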
Numbers stand for hits; n = inactive; u = inconclusive; x = no result given; [ ] = dose if it differs, or a comment. In the library only some 19% were active in any assay of this set; here they are far more common. Calls come from the whole dose curve; as a rule, active = well fitted curve in the direction sought with a large enough effect; inconclusive = small, poorly fitted or top-dose-only effect, or another doubt; inactive = no such curve, though single readings can be large; an effect the other way counts as inactive or inconclusive.

SMILES	TDP1 cell CPT	RORg inh	TDP1 cell noCPT	VP16 counter	TDP1 inh
CCOc1ccccc1CN(CCc1ccc2c(c1)OCO2)Cc1ccccn1	u	u	16µM	u	n
Cc1nn(Cc2ccccc2)c(C)c1/C=N/NC(=O)c1ccccc1O	n	11.2µM	n	17.8µM	n
CCOC(=O)c1c(C)[nH]c(-c2csc(C)n2)c1C	u	n	13µM	n	n
Cn1c(=S)c2[nH]c(SCCN)nc2n(C)c1=O	5.8µM	x	5.8µM	x	x
CC(=O)N1CCCc2cc(S(=O)(=O)CCC(=O)N3CCN(c4cccc(C)c4)C(C)C3)ccc21 (centres undefined)	21µM	n	u	n	n
CC(C)(C)OC(=O)N1CCCC(C(=O)Nc2cccc(C(=O)N3CCCC3)c2)C1 (centres undefined)	n	x	n	x	n
O=C(CCCn1c(=S)[nH]c2cc3c(cc2c1=O)OCO3)N1CCN(c2ccc(Cl)cc2)CC1	u	6.31µM	18.4µM	5.62µM	n
COc1cc(C(=O)Nc2ccccc2N2CCCCC2)cc(OC)c1OC	u	n	21µM	n	x
COc1ccc(/C=C/C(=O)Nc2ccccc2C(=O)O)cc1	u	7.9µM	n	10µM	n
CCN(CC)C(=O)N1CCc2ccccc21	n	n	n	n	n
COc1ccc(-c2ccc3nccn3c2)cc1	n	x	u	x	x
CN(N=O)c1ccc(/C=C/c2ccnc3ccccc23)cc1	7.9µM	x	5.6µM	x	x
CCOC(=O)c1ccc(NC(=O)Nc2ccc(Cl)cn2)cc1	n	n	n	n	n
Cc1ccccc1C(=O)N1CCC(C(=O)Nc2ccc(F)cc2)CC1	n	n	n	n	n
C1CC(CN2CCOCC2)CN(c2nc3nonc3nc2N2CCSCC2)C1 (centres undefined)	n	n	n	n	n
Cc1cc(NC(=O)c2ccc(S(=O)(=O)N3CCCC3)cc2)nc2c1c(=O)oc1ccccc12	7.3µM	n	10µM	n	n
Cc1ccccc1C(=O)N1CCC(C(=O)Nc2ccc(C)c(S(=O)(=O)N3CCCCC3)c2)CC1	13µM	x	5.8µM	x	n
O=C(NNC(=O)c1ccco1)c1ccccc1	n	n	n	n	n
CCOC(=O)NCc1ccc(S(=O)(=O)Nc2ccccc2C)cc1	n	n	u	n	n
COc1ccccc1CN1C(=O)c2ccncc2C1=O	n	n	n	n	n
COc1ccccc1N1CCN(C(=O)CCN2C(=O)c3cccc4cccc(c34)C2=O)CC1	u	n	u	n	n
Fc1ccccc1CSc1nnc(-c2cnccn2)n1Cc1ccco1	n	u	n	n	n
CCOC(=O)CSc1nc2c(c(=O)[nH]1)C(C)(CC)Cc1ccccc1-2 (centres undefined)	u	n	16µM	n	x
C/C(=N\NC(=O)Cc1cccn1C)c1ccc([N+](=O)[O-])cc1	n	n	n	n	n
COc1ccc([N+](=O)[O-])cc1N(CC(O)CN(C)C)S(=O)(=O)c1ccc(C)cc1 (centres undefined)	n	n	n	n	n
SMILES	TDP1 cell CPT	RORg inh	TDP1 cell noCPT	VP16 counter	TDP1 inh
COC(=O)c1ccc(NC(=O)CC2C(=O)N(c3ccccc3)C(=O)N2C2CCCC2)cc1 (centres undefined)	u	x	16µM	x	n
CCn1c(SCC(=O)NC2CC2)nnc1-c1ccccc1	n	x	n	x	x
COc1ccc([N+](=O)[O-])c(S(=O)(=O)c2ccccc2)n1	0.58µM	2.5µM	1.6µM	5µM	n
CCOC(=O)NC(C)N1C(=O)C2C3C=CC(C3)C2C1=O (centres undefined)	n	n	n	n	n
O=C1CCCc2ccccc2N1Cc1c(Cl)cccc1Cl	n	1.78µM	u	u	n
COc1ccc(Nc2nc(-c3ccccc3)nc3ccccc23)cc1	u	n	u	n	x
Cc1ccc(NC(=O)CSc2cn(CC(=O)N3CCCC3)c3ccccc23)cc1Cl	26µM	x	u	x	n
O=C(Nc1ccc(N2CCOCC2)cc1)c1ccccc1SCC(=O)N1CCCC1	n	n	n	n	n
CC(=O)c1cc(-c2ccc(F)cc2)n(CCC(=O)NCc2ccccc2C)c1C	16µM	x	u	x	n
O=C(C[n+]1cc(-c2ccccc2)n2c1CCC2)Nc1nc(-c2ccc(F)cc2)cs1	u	n	16.4µM	n	n
CSc1cccc(NC(=O)CN(C)S(=O)(=O)c2ccc3c(c2)n(C)c(=O)c(=O)n3C)c1	n	x	n	x	n
COc1cccc(C(=O)NNC2=C(C(=O)C(F)(F)F)CCC2)c1	2.1µM	5.6µM	1.5µM	u	n
N=C1C(c2nc3ccccc3s2)=C(O)CN1NC(=O)c1ccccc1[N+](=O)[O-]	n	n	n	n	n
COc1ccc(CN(C)CC(O)COc2ccc(-c3ccccc3)cc2)cc1OC (centres undefined)	18.4µM	n	u	n	n
COc1ccc(-c2csc(N3CCC(c4ccccc4)C3)n2)cc1 (centres undefined)	n	11.2µM	u	n	n
Cc1ccc(NC(=O)CCC(=O)N/N=C/c2ccc([N+](=O)[O-])o2)cc1C	u	n	u	n	n
O=C(c1ccccc1)N1CCN(C(=O)c2nn3c(C(F)(F)F)cc(-c4ccco4)nc3c2Br)CC1	u	n	u	n	n[0.0935 µM]
O=C(CCS(=O)(=O)c1ccc(Cl)cc1)Nc1nnc(-c2ccco2)o1	9.2µM	x	u	x	x
Cc1ccc(NC(=O)Cc2coc3c(C)c(C)ccc23)cc1Cl	n	x	n	x	n
CCC(C)N(C(=O)CSc1nc(C)c(C)c(C)c1C#N)C1CCS(=O)(=O)C1 (centres undefined)	n	x	20.6µM	x	n
Oc1ccc(/C=N/Nc2cc(N3CCCC3)nc(N3CCCC3)n2)cc1O	18.4µM	n[10 µM]	20.6µM	n	n
Cc1ccsc1/C=N/NS(=O)(=O)c1ccc([N+](=O)[O-])cc1	n	n	n	n	n
Cc1ccc(-c2nnn(CC(=O)N(CC(=O)NC3CCCC3)c3ccc(F)cc3)n2)o1	n	n	n	n	x
